This is an account of results in PubChem BioAssay (NCATS).

Results filed as inconclusive are left out. Calls of active or inactive are those of the source. Unless noted, the call rests on the fitted dose curve.

Experiment [1] has as its target Glucocorticoid receptor (Homo sapiens) (UniProt P04150). Description: qHTS assay for small molecule agonists of glucocorticoid receptor signaling (AID 588532; active means well fitted curve in the direction sought with a large enough effect in the signal ratio, with a control signal flat; the % refers to the signal ratio;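 further: 100% = dexamethasone at 0.1 µM and 0% = DMSO only wells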). To be noted: HeLa MMTV-bla, beta-lactamase ratio, agonist, 18 h; stronger effect = higher value; percent of dexamethasone control, DMSO zero. In outline: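 Cells were plated and rested 3-5 h at 37 C, compounds were added in titration and incubated 18 h, then CCF4 substrate was loaded for 2 h at RT before reading blue/green fluorescence. EC50 came from Hill-equation fitting.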
(Quantitative high-throughput screening tests each substance at several concentrations.)

Experiment [2] has the same target. Briefly: qHTS assay for small molecule antagonists of glucocorticoid receptor signaling (AID 588533; active means well fitted inhibition curve with a large enough effect in the signal ratio, with a control signal flat, not every such curve was filed as active; the % refers to the signal ratio; further: on the % scale 0 is the no-effect control and ±100 the full control effect). To be noted: HeLa MMTV-bla, GRE beta-lactamase ratio, antagonist mode, 18 h; series mostly up to 76.8 µM. In outline: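 Antagonist-mode qHTS: compound titrations added to GRE-bla HeLa cells, then dexamethasone 2 nM final; 18 h, 37 C. CCF4 FRET fluorescence normalized to dexamethasone and DMSO; IC50 from Hill fit.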

Experiment [3] can be described thus: qHTS assay for small molecule antagonists of peroxisome proliferator-activated receptor delta signaling (AID 588535; active means well fitted inhibition curve with a large enough effect in the signal ratio, with a control signal flat, not every such curve was filed as active; the % refers to the signal ratio;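 on max response: cells co-treated with a PPAR-delta agonist as stimulator during compound exposure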). To be noted: HEK293T PPARd-UAS-bla, beta-lactamase FRET ratio, 18 h; 460 nm channel. In outline:
(§1)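 Beta-lactamase reporter read-out (405 nm excitation, 460/530 nm emission) after CCF4 loading for 2 hrs at RT. HEK293T PPAR-delta-UAS-bla cells, 2% charcoal/dextran FBS, compounds for 18 hrs at 37 C. Hill fit gave IC50 and efficacy.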

Experiment [4] addresses Peroxisome proliferator-activated receptor delta (Homo sapiens) (UniProt Q03181). The description is as above. To be noted: HEK293T PPARd-UAS-bla, beta-lactamase FRET ratio, 18 h; series mostly up to 76.7 µM. In outline: as §1
Experiment [5] has as its target Peroxisome proliferator-activated receptor gamma (Homo sapiens) (UniProt P37231). Briefly: qHTS assay for small molecule agonists of peroxisome proliferator-activated receptor gamma signaling (AID 588536; active means well fitted curve in the direction sought with a large enough effect in the signal ratio, with a control signal flat, not every such curve was filed as active; the % refers to the signal ratio;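 further: 0% = DMSO basal wells and 100% = rosiglitazone at 2 µM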). To be noted: HEK293 PPARg-UAS-bla, beta-lactamase ratio, 16 h, percent of rosiglitazone response, DMSO as zero; series mostly up to 76.7 µM. In outline:
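Cells were plated and held 6–6.5 h at 37 C, then compounds were added as a titration series. After a further 16 h, CCF4 dye was loaded for 2 h at room temperature and emission at 460/530 nm recorded.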

Experiment [6] in a line: qHTS assay for small molecule agonists of retinoid X receptor alpha signaling (AID 588544).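 On activation: 0% = DMSO basal wells and 100% = reference agonist.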 Particulars: HEK293T RXRa-UAS-bla, beta-lactamase reporter, 18 h; 530 nm emission.
Experiment [7] addresses Retinoic acid receptor RXR-alpha (Homo sapiens) (UniProt P19793). The experiment is described as above. Particulars: HEK293T RXRa-UAS-bla, beta-lactamase reporter, 18 h; series mostly up to 76.7 µM.
Experiment [8] in a line: qHTS assay for small molecule antagonists of retinoid X receptor alpha signaling (AID 588546; active means well fitted inhibition curve with a large enough effect in the signal ratio, with a control signal flat, not every such curve was filed as active; the % refers to the signal ratio;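 further: cells stimulated with 9-cis-retinoic acid as agonist; on the % scale 0 is the no-effect control and ±100 the full control effect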). To be noted: HEK293T RXRa-UAS-bla, beta-lactamase ratio, antagonist mode; measured here: W530 green channel, cytotoxicity proxy. In outline:
(§2)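 Beta-lactamase reporter inhibition, read as CCF4 fluorescence ratio (ex 405, em 460/530 nm) after 2 h at RT. HEK293T UAS-bla cells, 2500/well, were stimulated with 9-cis-RA at 500 or 100 nM final alongside test compound for 18 h at 37 C.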

The target of experiment [9] is Retinoic acid receptor RXR-alpha (Homo sapiens) (UniProt P19793). The experiment is described as above. Particulars: HEK293T RXRa-UAS-bla, beta-lactamase ratio, antagonist mode. In outline:
as §2

Experiment [10] concerns the target Thyroid hormone receptor beta (Homo sapiens) (UniProt P10828). Briefly: qHTS assay for small molecule antagonists of thyroid hormone receptor beta signaling (AID 588547; active means well fitted inhibition curve with a large enough effect in the signal ratio, with a control signal flat, not every such curve was filed as active; the % refers to the signal ratio;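 further: cells stimulated with 0.4 nM T3 agonist during compound exposure; on the % scale 0 is the no-effect control and ±100 the full control effect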). Particulars: TR-UAS-bla HEK293, beta-lactamase ratio, antagonist mode, 18 h. In outline:
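TR-UAS-bla GripTite HEK293 cells in 2% charcoal/dextran FBS medium; compounds 0.59 nM to 92 uM with T3 at 0.4nM final, 18 h at 37 C. Beta-lactamase read by CCF4 fluorescence (460/530 nm); Hill fits gave IC50 and efficacy.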

For experiment [11], the target named is Voltage-gated inwardly rectifying potassium channel KCNH2 (Homo sapiens) (UniProt Q12809). Description: qHTS Assay for Small Molecule Inhibitors of the Human hERG Channel Activity (AID 588834; active means well fitted inhibition curve with a large enough effect;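 further: top concentration of the series differs between compounds; on the % scale 0 is the no-effect control and ±100 the full control effect; lower thallium flux fluorescence means stronger hERG block; nearly all actives have a fitted effect of over 50% in size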). To be noted: U2OS BacMam hERG, FluxOR thallium flux fluorescence; series mostly up to 92.2 µM. An outline of the steps: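 Step 1: BacMam hERG transduction of U2OS, 4 hrs RT. Step 2: overnight 37 °C, plate 2000 cells/well, 4 hr. Step 3: FluxOR load, compound 10 min, stimulate, read fluorescence.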

Experiment [12] is described as follows: qHTS assay for small molecule agonists of the antioxidant response element (ARE) signaling pathway (AID 651741; active means well fitted activation curve with a large enough effect in the signal ratio; the % refers to the signal ratio; further: potency means the concentration at half of the fitted maximal effect; on activation: % of control where 0% means no effect). Particulars: HepG2 ARE-bla reporter, beta-lactamase FRET ratio, 16 h; series mostly up to 96 µM. An outline of the steps: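 HepG2 ARE-bla reporter cells, 2,000/well; 5 h settle at 37 C/5% CO2; compound pin transfer (23 nL, DMSO); 16 h at 37 C; LiveBLAzer B/G FRET substrate, 2 h RT; fluorescence intensity read.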

Experiment [13] is described as follows: qHTS assay for small molecule activators of the p53 signaling pathway (AID 651743; active means well fitted activation curve with a large enough effect in the signal ratio, not every such curve was filed as active; the % refers to the signal ratio; further: % of control where 0% means no effect). Particulars: HCT-116 p53RE-bla, beta-lactamase FRET ratio, 16 h; stronger effect = higher value. In outline:
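Reporter: beta-lactamase driven by p53 response elements, stably integrated in HCT-116 cells. Cells seeded at 4,000/well, 5 h preincubation, compound (DMSO) 16 h at 37 C; B/G FRET substrate 2 h RT; fluorescence intensity read.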

Experiment [14] can be described thus: qHTS assay for small molecule activators of the nuclear factor-kappa B (NF-kB) signaling pathway (AID 651749; active means well fitted activation curve with a large enough effect in the signal ratio; the % refers to the signal ratio; further: % of control where 0% means no effect). To be noted: NF-kB-bla ME-180 cells, beta-lactamase FRET ratio, 16 h; stronger effect = higher value. In outline:
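NF-kB-bla ME-180 cells, 2,000/well; 23 nL compound or DMSO pinned; 16 hr, 37C/5% CO2; beta-lactamase FRET read-out.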

The target of experiment [15] is Vitamin D3 receptor (Homo sapiens) (UniProt P11473). Briefly: qHTS assay for small molecule antagonists of vitamin D receptor signaling (AID 588541).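 Further: receptor activated by calcitriol during compound treatment; on the % scale 0 is the no-effect control and ±100 the full control effect.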 Particulars: HEK293T VDR-UAS-bla, beta-lactamase ratio, antagonist mode; series mostly up to 76.7 µM. An outline of the steps: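 VDR-UAS-bla HEK293T cells in 2% charcoal-stripped FBS were stimulated with 1-alpha,25-dihydroxyvitamin D3 (3 nM final) plus compound for 16 h at 37 C. The beta-lactamase CCF4 readout was normalized to 50 nM agonist and DMSO, and Hill fits gave IC50.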

Experiment [16] has the same target. Description: qHTS assay for small molecule agonists of vitamin D receptor signaling (AID 588543).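 Further: 0% = DMSO basal and 100% = reference agonist control.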 Particulars: HEK293T VDR-UAS-bla, beta-lactamase ratio, 16 h; series mostly up to 76.8 µM. An outline of the steps: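 Reporter cells (HEK293T, VDR-UAS-bla) were seeded in medium with 2% charcoal-stripped serum and incubated 5 h, then compounds in concentration series were added for 16 h at 37 °C. Stimulation was scaled between DMSO basal and 50 nM 1α,25-dihydroxyvitamin D3.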

Experiment [17] addresses Thyroid hormone receptor beta (Homo sapiens) (UniProt P10828). Description: qHTS assay for small molecule agonists of thyroid hormone receptor beta signaling (AID 588545). To be noted: TR-UAS-bla GripTite HEK 293, beta-lactamase ratio, agonist mode, 18 h, percent of T3 response, DMSO as zero; series mostly up to 76.7 µM. An outline of the steps: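 Agonist activity was read as beta-lactamase CCF4 fluorescence (405 ex, 460/530 em), scaled between DMSO (0%) and 10 nM T3 (100%), then Hill-fitted for EC50 and efficacy. HEK 293 TR-UAS-bla cells in 2% charcoal/dextran FBS medium were exposed 18 h at 37 C.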

For experiment [18], the target named is Peroxisome proliferator-activated receptor gamma (Homo sapiens) (UniProt P37231). Description: qHTS assay for small molecule antagonists of peroxisome proliferator-activated receptor gamma signaling (AID 588537; active means well fitted inhibition curve with a large enough effect in the signal ratio, with a control signal flat, not every such curve was filed as active; the % refers to the signal ratio;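 further: reporter cells co-stimulated with 50 nM rosiglitazone agonist during compound treatment; % of control where 0% means no effect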). Particulars: HEK293 PPARg-UAS-bla, beta-lactamase ratio, antagonist mode; series mostly up to 76.8 µM. An outline of the steps:
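Read-out: CCF4 fluorescence (ex 405, em 460/530 nm) after 2 h at RT. Cells were HEK293 carrying a UAS-bla reporter and treated 16 h at 37 C with compound plus rosiglitazone (50 nM final). Normalized to rosiglitazone and DMSO.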

Sequence of Vitamin D3 receptor (Homo sapiens) (P11473 whole entry, looked up): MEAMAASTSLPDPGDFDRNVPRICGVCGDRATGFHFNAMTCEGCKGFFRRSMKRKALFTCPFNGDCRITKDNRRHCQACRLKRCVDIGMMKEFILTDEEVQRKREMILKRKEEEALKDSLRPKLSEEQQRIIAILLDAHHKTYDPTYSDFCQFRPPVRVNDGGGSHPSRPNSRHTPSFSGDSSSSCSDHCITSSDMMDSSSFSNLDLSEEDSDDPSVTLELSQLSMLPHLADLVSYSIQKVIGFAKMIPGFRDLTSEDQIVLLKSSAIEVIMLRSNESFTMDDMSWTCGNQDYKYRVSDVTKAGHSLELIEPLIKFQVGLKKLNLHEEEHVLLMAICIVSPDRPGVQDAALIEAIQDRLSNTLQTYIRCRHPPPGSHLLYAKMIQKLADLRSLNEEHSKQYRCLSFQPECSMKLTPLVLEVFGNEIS
Sequence of Peroxisome proliferator-activated receptor gamma (Homo sapiens) (P37231 whole entry, looked up): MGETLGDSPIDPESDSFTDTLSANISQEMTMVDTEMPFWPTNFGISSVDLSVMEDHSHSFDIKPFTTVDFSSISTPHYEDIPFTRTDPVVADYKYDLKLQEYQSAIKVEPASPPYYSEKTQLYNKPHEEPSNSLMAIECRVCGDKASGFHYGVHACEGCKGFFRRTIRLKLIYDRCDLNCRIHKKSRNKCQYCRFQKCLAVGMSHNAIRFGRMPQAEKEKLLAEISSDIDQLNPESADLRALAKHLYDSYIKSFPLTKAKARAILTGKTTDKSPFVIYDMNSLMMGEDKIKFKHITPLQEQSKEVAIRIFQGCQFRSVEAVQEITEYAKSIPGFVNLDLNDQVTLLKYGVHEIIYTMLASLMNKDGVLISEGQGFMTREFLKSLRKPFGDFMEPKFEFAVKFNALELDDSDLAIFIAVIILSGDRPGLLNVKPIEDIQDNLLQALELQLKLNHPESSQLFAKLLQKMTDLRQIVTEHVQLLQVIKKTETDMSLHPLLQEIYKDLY
Sequence of Peroxisome proliferator-activated receptor delta (Homo sapiens) (Q03181 whole entry, looked up): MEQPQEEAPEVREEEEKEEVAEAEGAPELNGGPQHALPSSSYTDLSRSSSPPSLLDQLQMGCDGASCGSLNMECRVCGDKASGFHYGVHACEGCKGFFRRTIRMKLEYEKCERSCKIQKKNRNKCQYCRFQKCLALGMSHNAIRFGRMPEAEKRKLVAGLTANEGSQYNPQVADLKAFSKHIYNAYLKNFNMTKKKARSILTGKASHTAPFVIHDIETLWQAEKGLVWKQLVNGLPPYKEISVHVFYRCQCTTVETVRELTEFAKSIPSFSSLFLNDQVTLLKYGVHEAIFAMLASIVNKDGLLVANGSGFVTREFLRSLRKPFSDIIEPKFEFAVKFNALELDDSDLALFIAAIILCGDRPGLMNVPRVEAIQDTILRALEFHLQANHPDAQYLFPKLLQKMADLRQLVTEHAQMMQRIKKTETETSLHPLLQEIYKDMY
Sequence of Retinoic acid receptor RXR-alpha (Homo sapiens) (P19793 whole entry, looked up): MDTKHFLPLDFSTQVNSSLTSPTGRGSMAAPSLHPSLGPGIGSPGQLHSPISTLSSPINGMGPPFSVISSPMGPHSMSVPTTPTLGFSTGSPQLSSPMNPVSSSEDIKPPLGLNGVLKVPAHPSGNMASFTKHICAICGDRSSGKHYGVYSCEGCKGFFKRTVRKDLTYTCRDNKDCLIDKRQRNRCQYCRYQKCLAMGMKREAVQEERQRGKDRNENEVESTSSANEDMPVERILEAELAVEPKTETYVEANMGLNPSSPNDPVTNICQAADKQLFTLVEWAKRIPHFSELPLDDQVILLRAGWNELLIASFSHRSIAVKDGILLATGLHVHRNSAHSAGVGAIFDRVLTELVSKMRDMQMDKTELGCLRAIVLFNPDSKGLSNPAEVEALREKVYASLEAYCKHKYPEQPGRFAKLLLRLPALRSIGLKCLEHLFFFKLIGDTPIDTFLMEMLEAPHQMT
Sequence of Glucocorticoid receptor (Homo sapiens) (P04150 whole entry, looked up): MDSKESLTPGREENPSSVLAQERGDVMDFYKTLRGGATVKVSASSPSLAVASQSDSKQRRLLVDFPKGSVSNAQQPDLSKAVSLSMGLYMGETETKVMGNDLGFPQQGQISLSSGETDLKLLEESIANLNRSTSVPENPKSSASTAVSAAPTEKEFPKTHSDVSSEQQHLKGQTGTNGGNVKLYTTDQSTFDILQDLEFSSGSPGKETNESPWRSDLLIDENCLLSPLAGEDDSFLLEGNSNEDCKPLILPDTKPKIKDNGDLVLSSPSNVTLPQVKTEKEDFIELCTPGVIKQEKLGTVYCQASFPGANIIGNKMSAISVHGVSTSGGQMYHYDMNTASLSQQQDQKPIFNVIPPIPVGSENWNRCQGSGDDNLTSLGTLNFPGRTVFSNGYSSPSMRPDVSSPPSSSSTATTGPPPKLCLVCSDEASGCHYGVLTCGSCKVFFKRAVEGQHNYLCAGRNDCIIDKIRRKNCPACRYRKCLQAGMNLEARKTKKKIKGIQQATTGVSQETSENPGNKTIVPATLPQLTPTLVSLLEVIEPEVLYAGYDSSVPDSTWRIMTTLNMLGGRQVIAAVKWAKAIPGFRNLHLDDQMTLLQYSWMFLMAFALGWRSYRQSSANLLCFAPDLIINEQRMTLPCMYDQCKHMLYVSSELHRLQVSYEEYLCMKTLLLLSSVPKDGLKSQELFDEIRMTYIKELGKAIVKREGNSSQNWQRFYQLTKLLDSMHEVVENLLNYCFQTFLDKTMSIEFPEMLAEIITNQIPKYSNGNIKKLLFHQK
Sequence of Thyroid hormone receptor beta (Homo sapiens) (P10828 whole entry, looked up): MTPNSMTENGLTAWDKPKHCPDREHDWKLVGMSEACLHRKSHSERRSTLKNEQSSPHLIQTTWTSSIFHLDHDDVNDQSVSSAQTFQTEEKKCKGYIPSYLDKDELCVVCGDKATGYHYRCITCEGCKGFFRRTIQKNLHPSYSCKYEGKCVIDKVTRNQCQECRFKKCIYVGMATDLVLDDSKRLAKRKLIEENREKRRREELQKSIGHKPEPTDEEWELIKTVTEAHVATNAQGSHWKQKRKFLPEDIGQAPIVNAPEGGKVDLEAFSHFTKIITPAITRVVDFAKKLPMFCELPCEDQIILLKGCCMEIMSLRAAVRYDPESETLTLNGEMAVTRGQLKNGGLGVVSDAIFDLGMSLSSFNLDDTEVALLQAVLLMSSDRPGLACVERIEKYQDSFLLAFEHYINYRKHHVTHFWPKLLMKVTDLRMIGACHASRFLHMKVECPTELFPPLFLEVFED
Sequence of Voltage-gated inwardly rectifying potassium channel KCNH2 (Homo sapiens) (Q12809 whole entry, looked up): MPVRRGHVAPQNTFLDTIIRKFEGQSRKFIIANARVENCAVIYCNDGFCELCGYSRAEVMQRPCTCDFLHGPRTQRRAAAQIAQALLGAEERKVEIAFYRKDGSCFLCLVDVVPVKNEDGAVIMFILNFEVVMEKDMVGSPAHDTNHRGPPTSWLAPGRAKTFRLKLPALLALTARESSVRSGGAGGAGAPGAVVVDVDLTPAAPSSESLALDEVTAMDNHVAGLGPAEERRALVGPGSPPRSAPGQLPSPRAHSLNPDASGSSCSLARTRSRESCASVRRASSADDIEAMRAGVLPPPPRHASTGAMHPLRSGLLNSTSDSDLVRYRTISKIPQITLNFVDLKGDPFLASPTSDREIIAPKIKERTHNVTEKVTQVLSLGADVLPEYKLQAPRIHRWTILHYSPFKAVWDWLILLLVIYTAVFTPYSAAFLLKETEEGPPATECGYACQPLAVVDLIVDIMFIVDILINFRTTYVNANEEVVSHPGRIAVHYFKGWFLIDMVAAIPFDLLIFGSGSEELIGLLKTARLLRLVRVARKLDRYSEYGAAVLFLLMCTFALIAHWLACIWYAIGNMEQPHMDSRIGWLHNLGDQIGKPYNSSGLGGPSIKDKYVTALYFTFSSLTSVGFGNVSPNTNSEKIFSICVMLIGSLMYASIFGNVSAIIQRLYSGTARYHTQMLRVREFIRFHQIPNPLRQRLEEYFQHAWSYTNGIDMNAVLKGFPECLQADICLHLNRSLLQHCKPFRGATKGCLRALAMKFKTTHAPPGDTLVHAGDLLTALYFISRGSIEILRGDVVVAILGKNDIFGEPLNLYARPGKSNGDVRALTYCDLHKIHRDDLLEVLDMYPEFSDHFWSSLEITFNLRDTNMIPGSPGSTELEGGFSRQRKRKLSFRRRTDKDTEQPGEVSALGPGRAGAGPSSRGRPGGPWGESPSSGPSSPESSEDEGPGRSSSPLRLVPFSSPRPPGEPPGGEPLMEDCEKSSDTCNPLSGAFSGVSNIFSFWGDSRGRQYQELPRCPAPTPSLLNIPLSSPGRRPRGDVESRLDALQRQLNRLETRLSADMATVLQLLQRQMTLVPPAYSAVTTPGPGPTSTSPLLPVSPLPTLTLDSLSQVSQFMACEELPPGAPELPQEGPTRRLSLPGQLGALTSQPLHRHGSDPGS

As to `O=C1NC(=O)c2cc([N+](=O)[O-])ccc21`, the activation was -4.49% (inactive) in experiment [1], -2.78% (inactive) in experiment [13] and 0.0192% (inactive) in experiment [14]. In addition, the outcome in experiment [2], in experiment [5] and in [7] was inactive. Also, the max response is -20.7% in experiment [3], 3.03% in experiment [6], 4.85% in [8] and 7.59% (inactive) in experiment [9]. Further, the Potency result in experiment [4], in experiment [11] and in experiment [12] was “inactive” in each case. Further, the activity change % (negative = inhibition) in experiment [10] is 2.64% (inactive).

Turning to `CC(C)(O)C(=O)O`, the activation in experiment [1] is 5.7% (inactive); in [13], -1.64% (inactive); in [14], -0.233% (inactive). In addition, the result in experiment [2], in [15], in experiment [16], in experiment [7] and in experiment [17] was inactive. For the same molecule, the max response in [3] is 57.5%; in [6], -2.22%; in experiment [8], 2.28%; in experiment [9], 3.29% (inactive). Further, the Potency entry in experiment [4], in [11] and in [12] was “inactive” in each case. For the same molecule, the activity change % (negative = inhibition) in experiment [10] was 8.51% (inactive).

As for `O=C1OC(=O)c2cc([N+](=O)[O-])ccc21`, the activation in experiment [1] was 5.66% (inactive); in experiment [13], 1.53% (inactive); in [14] it was -0.857% (inactive). The result in experiment [2], in experiment [5], in [18], in experiment [15], in [16] and in experiment [7] was inactive. Moreover, in experiment [17], the result was inactive. In addition, the max response is 9.55% in [3], 18.2% in experiment [6], 10.4% in experiment [8] and 1.57% (inactive) in experiment [9]. Also, the Potency entry in experiment [4], in experiment [11] and in [12] was “inactive” in each case. Besides, in experiment [10], the activity change % (negative = inhibition) is 7.82% (inactive).

As to `Nc1nc(-c2ccccc2)cs1`, the activation in [1] was 1.27% (inactive); in [14], 0.279% (inactive). In addition, the result in experiment [2], in experiment [5], in experiment [15], in experiment [16] and in [7] was inactive. Moreover, the max response in [3] was -2.19%; in experiment [6], -6.18%; in experiment [8], 7.15%; in experiment [9], -5.77% (inactive). Besides, the Potency entry in experiment [4] and in experiment [11] was “inactive” in each case. Also, the Potency in [12] was 37.6 µM (active).

For the molecule `C=Cc1ccccc1C=C`, the activation in experiment [1] was 2.03% (inactive); in [13] it was -1.45% (inactive). In addition, the outcome in [2], in experiment [5], in experiment [18], in [15], in experiment [16] and in experiment [7] was inactive. Moreover, in experiment [17], the result was inactive. The max response is -7.99% in experiment [3], -7.36% in [6] and -3.83% in experiment [8]. Also, the Potency result in [4] and in [11] was “inactive” throughout. Besides, the activity change % (negative = inhibition) in experiment [10] is -4.38% (inactive).

`CC(C)=CCl`: the activation in experiment [1] is 2.68% (inactive); in experiment [13] it was -2.89% (inactive); in [14], 0.211% (inactive). For the same molecule, the outcome in experiment [2], in experiment [15], in [16], in experiment [7] and in experiment [17] was inactive. The max response is 6.55% in experiment [3], 6.48% in [6], -7.86% in experiment [8] and 7.55% (inactive) in [9]. Besides, the Potency entry in experiment [4], in experiment [11] and in [12] was “inactive” throughout. In experiment [10], the activity change % (negative = inhibition) was -1.53% (inactive).

As to `COc1ccc(N=[N+]([O-])c2ccc(OC)cc2)cc1`, the activation in [1] was 9.01% (inactive); in [13], -0.811% (inactive); in experiment [14], 0.0779% (inactive). For the same molecule, the outcome in experiment [2], in [5], in [15], in experiment [16] and in experiment [17] was inactive. Also, the max response is 8.26% in experiment [3], -4.97% in experiment [8] and -10.1% (inactive) in [9]. The Potency entry in experiment [4] and in [11] was “inactive” throughout. Also, the activity change % (negative = inhibition) in experiment [10] was 11.6% (inactive). In experiment [12], the Potency is 37.6 µM (active).
